Source: PMC7862700, “An all-to-all approach to the identification of sequence-specific readers for epigenetic DNA modifications on cytosine”

Tests used:
Test in all cases: DAPPL (digital affinity profiling via proximity ligation, sequencing); 10 mM Tris-HCl pH 7.5, 50 mM NaCl, 1 mM DTT, 4% glycerol, room temperature, 30 min; GST-TFs on glutathione beads, 16-mer random dsDNA library, 0.1% formaldehyde crosslink after washing; high values mean tight binding
FEV = target: T1, FEV (Homo sapiens, UniProt Q99581 1-238); details: protein: recombinant; tags: N-terminal GST; dsDNA, one strand shown
T1 sequence: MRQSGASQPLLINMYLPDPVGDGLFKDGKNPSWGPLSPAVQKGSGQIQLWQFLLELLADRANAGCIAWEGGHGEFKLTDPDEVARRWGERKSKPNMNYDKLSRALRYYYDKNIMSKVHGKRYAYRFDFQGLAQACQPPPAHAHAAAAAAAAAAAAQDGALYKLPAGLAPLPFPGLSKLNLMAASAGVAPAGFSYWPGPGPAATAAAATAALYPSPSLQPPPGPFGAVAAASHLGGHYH
Method in brief: (§1)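 The binding signal reported is, for every hexamer, its read frequency for a factor over its read frequency for the tag-only sample. Reads came from pools of yeast-expressed, GST-fused human transcription factors on glutathione beads, barcoded with DNA and mixed with that sample, which were incubated with 200 nmole of a random double-stranded 16-mer DNA library in Tris/NaCl/DTT/glycerol buffer at room temperature for 30 min. After washing, the pools were crosslinked with 0.1% formaldehyde, proximity-ligated with BsaI/T4 ligase for 1 h at 37 °C, PCR-amplified and sequenced on an Illumina NextSeq500.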

ETV5 = ETV5 (Homo sapiens, UniProt P41161 1-510); details: protein: recombinant; tags: N-terminal GST; dsDNA, one strand shown
Method in brief: as §1

HSF1 = HSF1 (Homo sapiens, UniProt Q00613 1-529); details: protein: recombinant; tags: N-terminal GST; chain copies: 3; dsDNA, one strand shown
Method in brief: as §1

SPIC = target: T2, SPIC (Homo sapiens, UniProt Q8N5J4 1-248); details: protein: recombinant; tags: N-terminal GST; dsDNA, one strand shown
T2 sequence: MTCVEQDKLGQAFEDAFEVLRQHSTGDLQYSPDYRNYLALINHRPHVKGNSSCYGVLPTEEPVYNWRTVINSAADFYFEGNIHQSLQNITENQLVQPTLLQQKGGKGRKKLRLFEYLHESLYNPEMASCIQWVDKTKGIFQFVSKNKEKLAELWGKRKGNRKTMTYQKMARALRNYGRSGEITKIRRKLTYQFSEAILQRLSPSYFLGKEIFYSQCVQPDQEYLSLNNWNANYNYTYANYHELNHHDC
Method in brief: as §1

ELF4 = ELF4 (Homo sapiens, UniProt Q99607 1-663); details: protein: recombinant; tags: N-terminal GST; dsDNA, one strand shown
Method in brief: as §1

ELK4 = target: T3, ELK4 (Homo sapiens, UniProt P28324-2 1-405); details: protein: recombinant; tags: N-terminal GST; dsDNA, one strand shown
T3 sequence: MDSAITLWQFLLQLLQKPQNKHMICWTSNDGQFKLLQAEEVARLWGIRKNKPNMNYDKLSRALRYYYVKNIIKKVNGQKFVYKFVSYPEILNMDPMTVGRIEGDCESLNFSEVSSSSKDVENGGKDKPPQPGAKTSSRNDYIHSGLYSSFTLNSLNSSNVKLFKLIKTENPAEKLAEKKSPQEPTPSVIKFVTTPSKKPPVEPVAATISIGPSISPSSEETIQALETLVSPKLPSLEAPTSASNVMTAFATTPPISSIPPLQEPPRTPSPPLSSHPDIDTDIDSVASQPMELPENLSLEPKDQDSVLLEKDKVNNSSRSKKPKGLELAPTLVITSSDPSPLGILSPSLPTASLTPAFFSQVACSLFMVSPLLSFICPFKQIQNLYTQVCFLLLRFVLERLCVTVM
Method in brief: as §1

ETV2 = target: T4, ETV2 (Homo sapiens, UniProt O00321 1-342); details: protein: recombinant; tags: N-terminal GST; dsDNA, one strand shown
T4 sequence: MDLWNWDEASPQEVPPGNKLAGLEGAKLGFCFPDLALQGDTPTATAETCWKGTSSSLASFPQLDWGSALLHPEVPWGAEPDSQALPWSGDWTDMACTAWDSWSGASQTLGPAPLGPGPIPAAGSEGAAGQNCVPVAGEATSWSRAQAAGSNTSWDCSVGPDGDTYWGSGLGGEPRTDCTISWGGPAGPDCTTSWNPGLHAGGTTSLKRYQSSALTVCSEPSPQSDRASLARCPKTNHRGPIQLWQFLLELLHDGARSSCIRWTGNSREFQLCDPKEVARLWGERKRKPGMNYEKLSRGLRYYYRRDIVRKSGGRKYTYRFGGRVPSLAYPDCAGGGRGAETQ
Method in brief: as §1

ELF3 = target: T5, ELF3 (Homo sapiens, UniProt P78545 1-371); details: protein: recombinant; tags: N-terminal GST; dsDNA, one strand shown
T5 sequence: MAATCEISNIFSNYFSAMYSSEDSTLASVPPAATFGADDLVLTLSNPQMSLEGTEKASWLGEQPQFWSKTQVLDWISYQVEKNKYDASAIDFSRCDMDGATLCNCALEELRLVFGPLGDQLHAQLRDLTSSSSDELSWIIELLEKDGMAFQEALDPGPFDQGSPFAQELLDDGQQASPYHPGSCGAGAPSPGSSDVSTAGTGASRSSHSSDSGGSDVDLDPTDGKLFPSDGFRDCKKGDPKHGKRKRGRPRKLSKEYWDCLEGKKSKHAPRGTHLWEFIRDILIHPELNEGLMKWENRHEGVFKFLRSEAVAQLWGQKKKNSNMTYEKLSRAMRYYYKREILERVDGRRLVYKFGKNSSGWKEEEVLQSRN
Method in brief: as §1

ETV1 = ETV1 (Homo sapiens, UniProt P50549 1-477); details: protein: recombinant; tags: N-terminal GST; dsDNA, one strand shown
Method in brief: as §1

Chain of ETV5 (P41161 whole entry): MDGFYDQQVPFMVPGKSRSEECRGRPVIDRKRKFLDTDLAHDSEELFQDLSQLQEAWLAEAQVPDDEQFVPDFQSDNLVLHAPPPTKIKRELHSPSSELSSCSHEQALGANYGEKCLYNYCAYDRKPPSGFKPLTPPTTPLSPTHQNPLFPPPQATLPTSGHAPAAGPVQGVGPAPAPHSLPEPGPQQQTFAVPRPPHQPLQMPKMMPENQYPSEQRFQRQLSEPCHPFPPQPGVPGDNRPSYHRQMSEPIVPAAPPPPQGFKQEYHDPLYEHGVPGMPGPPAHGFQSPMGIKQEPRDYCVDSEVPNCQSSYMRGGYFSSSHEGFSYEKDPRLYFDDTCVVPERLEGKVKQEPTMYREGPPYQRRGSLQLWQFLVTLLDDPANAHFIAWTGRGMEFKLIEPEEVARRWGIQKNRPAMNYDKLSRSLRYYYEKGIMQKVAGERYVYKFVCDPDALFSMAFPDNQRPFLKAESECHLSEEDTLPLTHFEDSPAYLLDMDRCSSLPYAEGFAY
Chain of ETV1 (P50549 whole entry): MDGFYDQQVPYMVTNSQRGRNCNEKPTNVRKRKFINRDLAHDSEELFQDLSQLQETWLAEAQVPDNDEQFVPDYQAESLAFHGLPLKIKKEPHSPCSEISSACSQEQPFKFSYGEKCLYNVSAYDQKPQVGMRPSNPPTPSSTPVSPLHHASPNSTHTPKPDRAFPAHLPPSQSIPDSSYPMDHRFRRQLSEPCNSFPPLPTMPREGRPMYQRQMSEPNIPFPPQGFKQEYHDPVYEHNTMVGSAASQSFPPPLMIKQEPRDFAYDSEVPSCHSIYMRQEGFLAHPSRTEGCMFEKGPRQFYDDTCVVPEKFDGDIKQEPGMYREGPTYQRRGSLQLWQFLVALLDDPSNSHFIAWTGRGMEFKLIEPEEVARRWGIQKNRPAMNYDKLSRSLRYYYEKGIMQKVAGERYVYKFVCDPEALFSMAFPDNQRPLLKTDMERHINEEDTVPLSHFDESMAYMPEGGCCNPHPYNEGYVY
Chain of ELF4 (Q99607 whole entry): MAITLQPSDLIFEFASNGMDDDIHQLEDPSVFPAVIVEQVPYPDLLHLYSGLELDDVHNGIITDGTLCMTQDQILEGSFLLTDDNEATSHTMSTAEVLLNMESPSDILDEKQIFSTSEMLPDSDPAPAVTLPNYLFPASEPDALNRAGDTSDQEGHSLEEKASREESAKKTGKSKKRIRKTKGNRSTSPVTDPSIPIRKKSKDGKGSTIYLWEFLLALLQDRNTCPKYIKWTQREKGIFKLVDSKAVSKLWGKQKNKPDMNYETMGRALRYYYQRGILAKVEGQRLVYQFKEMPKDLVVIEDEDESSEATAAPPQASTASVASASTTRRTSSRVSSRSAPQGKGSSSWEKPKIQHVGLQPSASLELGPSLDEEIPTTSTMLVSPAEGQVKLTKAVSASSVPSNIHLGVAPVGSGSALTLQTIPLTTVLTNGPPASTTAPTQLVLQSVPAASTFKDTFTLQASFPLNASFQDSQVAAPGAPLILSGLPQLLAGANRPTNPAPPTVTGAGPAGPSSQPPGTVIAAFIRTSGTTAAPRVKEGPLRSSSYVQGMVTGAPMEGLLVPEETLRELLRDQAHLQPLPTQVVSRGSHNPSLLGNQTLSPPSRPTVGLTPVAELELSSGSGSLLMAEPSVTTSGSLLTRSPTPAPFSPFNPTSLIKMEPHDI
Chain of HSF1 (Q00613 whole entry): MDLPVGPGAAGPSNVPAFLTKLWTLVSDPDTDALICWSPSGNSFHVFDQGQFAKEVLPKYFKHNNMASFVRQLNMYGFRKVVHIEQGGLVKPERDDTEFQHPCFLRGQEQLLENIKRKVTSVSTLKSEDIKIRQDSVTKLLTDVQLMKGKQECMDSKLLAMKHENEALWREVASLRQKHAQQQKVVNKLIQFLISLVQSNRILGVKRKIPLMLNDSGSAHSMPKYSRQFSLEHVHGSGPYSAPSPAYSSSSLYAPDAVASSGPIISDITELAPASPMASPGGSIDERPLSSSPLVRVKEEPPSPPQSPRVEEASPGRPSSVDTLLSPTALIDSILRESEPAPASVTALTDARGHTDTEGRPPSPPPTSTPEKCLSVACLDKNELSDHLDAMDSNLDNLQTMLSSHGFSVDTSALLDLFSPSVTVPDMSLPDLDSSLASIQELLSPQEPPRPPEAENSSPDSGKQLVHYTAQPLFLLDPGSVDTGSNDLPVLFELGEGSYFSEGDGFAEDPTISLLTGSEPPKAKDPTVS

GGAAAT
binding signal (FEV): 4 fold enrichment (6-mer frequency, TF over GST control) | binding signal (ETV5): 3.05 fold enrichment (6-mer frequency, TF over GST control) | binding signal (HSF1): 1.29 fold enrichment (6-mer frequency, TF over GST control) | binding signal (SPIC): 2.47 fold enrichment (6-mer frequency, TF over GST control) | binding signal (ELF4): 2.4 fold enrichment (6-mer frequency, TF over GST control) | binding signal (ELK4): 2.13 fold enrichment (6-mer frequency, TF over GST control) | binding signal (ETV2): 2.4 fold enrichment (6-mer frequency, TF over GST control) | binding signal (ELF3): 2.74 fold enrichment (6-mer frequency, TF over GST control) | binding signal (ETV1): 2.69 fold enrichment (6-mer frequency, TF over GST control)
